Rows were chosen to be rich in hits. Some 19% of all compounds tested hit in one or more screens of this group.
CHX counter: affects cycloheximide protein synthesis inhibition readout, counter-screen; cell reporter, cycloheximide protein synthesis inhibition counterscreen; hit rate 12% among 300,000; AID 2314; max response, %; in the data active = max response mostly above about 13%, no sharp cut-off; inactive = mostly below about 14%; also: read at 38.3 µM for the half of the compounds with a filed dose; 0% is about no effect
Marburg entry inh: inhibitors of Marburg virus binding or cell entry. Marburg virus pseudotyped entry inhibition, cell reporter. Potency, µM (top dose mostly 37.8 µM), for inactives: top-dose activity change, negative = inhibition, most hits filed as inhibitors. hit rate 1.8% among 300,000. AID 540276; calls by dose curve; tested in HEK293 cells; also: potency is read from the fitted curve at half-maximal effect; % is scaled to controls: 0 for no effect and ±100 for the full control effect
Pf growth 96h: P. falciparum growth inhibition at 96 hour, primary screen for plastid delayed-death inhibitors; hit rate 6.9% among 320,000; Potency, µM (series often up to 28.7 µM), inactives show top-dose activity change, negative = inhibition, actives largely listed as inhibitors; AID 504834; P. falciparum luciferase reporter growth, 96 h; also: potency is read from the fitted curve at half-maximal effect; % is scaled to controls: 0 for no effect and ±100 for the full control effect
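Infected RBCs, 2% Hct / 0.05% parasitemia final; luciferase-reporter P. falciparum; cpd 96 h, 37 C, 5% CO2; luciferase detection reagent; luminescence.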
Shiga inhibitor: inhibitors of Shiga toxin in Vero cells. Vero cells, Shiga toxin protein synthesis inhibition reporter. inhibition, % at 38.7 µM. hit rate 9.2% among 290,000. AID 2315; in the data active = inhibition mostly above about 28%, no sharp cut-off; inactive = mostly below about 43%; also: 0% is about no effect
Lassa entry inh: inhibitors of Lassa virus binding or cell entry. hit rate 1.2% among 300,000. Potency, µM (series often up to 37.9 µM), without a hit: top-dose activity change, negative = inhibition, actives largely listed as inhibitors. Lassa virus pseudotype entry inhibition, cell reporter; calls by dose curve; tested in HEK293 cells; also: potency is read from the fitted curve at half-maximal effect; % is scaled to controls: 0 for no effect and ±100 for the full control effect; nearly all actives have a fitted effect of over 50% in size
Pf growth 48h: P. falciparum growth inhibition at 48 hours (one generation). P. falciparum luciferase growth in erythrocytes, 48 h. Potency, µM (titrated, usually from 28.7 µM), without a hit: at the top dose activity change, negative = inhibition, usual class: inhibitors. hit rate 5.9% among 310,000. AID 504832; also: potency is read from the fitted curve at half-maximal effect; % is scaled to controls: 0 for no effect and ±100 for the full control effect
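Luciferase-expressing P. falciparum in infected erythrocytes (2% hematocrit, 0.1% parasitemia final) in RPMI 1640/0.5% Albumax were exposed to compound for 48 hours at 37 C, 5% CO2; growth read as luminescence.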
The depositor's hits bear a star; ? = inconclusive; nt = no result given; + = active, no number; [ ] = another dose, or the depositor's remark. Unless noted, calls follow the shape of the dose curve; as a rule, active = well fitted inhibition curve with a large enough effect; inconclusive = small, poorly fitted or top-dose-only effect, or another doubt; inactive = no such curve, though single readings can be large or run the other way.

SMILES	CHX counter	Marburg entry inh	Pf growth 96h	Shiga inhibitor	Lassa entry inh	Pf growth 48h
O=C(O)c1ccc(NS(=O)(=O)c2ccc(Cl)c(Cl)c2)cc1O	-2	10%[46.1 µM]	nt	-12	0%	-20%
CCCCNC(=O)C1CCN(S(=O)(=O)c2c(C)noc2/C=C\c2ccc(OC)cc2)CC1	-4	nt	10µM*	-8	nt	nt
Cc1ccn2c(Nc3ccccc3C)c(-c3ccccn3)nc2c1	-2	?	-15%	34	?	?
Cc1cn([C@H](C(=O)NCCCCCCCCCCC(=O)N2CCNCC2)[C@@H](C)O)nn1	nt	nt	75%	nt	nt	-12%
COc1ccc(-c2nc(CN3CCN(c4cc(C)nc(C)c4)CC3)c(C)o2)c2ccccc12	-1	?	?	-2	11µM*	38%
CCOc1cc(S(=O)(=O)N(CC)CC)c(OCC)cc1-n1cnnn1	-3	-9%	-2%	-13	?	1%
COCCNC(=O)CSc1c2c(nc3ccc(Cl)cc13)CCCC2	-5	nt	-1%	-12	nt	4%
CCCc1cc(C(=O)NCc2ccc(OC)cc2)no1	21*	nt	46%	77*	nt	nt
Fc1ccc(-c2csc(/C=C/c3ccc4c(c3)OCO4)n2)cc1	20*	nt	25%	39*	nt	39%
CC1=NN(C(=O)c2ccccc2)C(O)(c2ccc(Br)cc2)C1 (stereo not drawn)	44*	-18%[46.1 µM]	3.7µM*	68*	1%	?
CCCCN(CCCC)S(=O)(=O)c1ccc2oc(C(=O)NCc3ccccc3)c(C)c2c1	nt	nt	nt	nt	-11%[46.1 µM]	nt
O=c1[nH]c(C2CCN(S(=O)(=O)c3cccc([N+](=O)[O-])c3)CC2)nc2c1nnn2Cc1ccccc1	-1	?	43%	-11	?	8.3µM*
S=C(Nc1ccc(Cl)cc1)c1nc2ccccc2s1	34*	?	-16%	35	11%	69%
Cc1ccc(OCc2cc(C(=O)NCC3COCCO3)no2)cc1C (stereo not drawn)	41*	-6%	10µM*	42*	?	-6%
CS(=O)(=O)Nc1ccc(C2=NN(S(=O)(=O)c3ccc(F)cc3)C(c3ccco3)C2)cc1 (stereo not drawn)	3	nt	14%	-9	nt	1%
CCCN(CC(=O)Nc1ccccc1C)C(=O)c1cn2ccccc2n1	nt	-7%	-3%	nt	4%	-3%
CN(C(=O)c1cc2ccccc2cc1O)C1CCCCC1	21*	nt	-26%	23	nt	?
COc1ccccc1CNC(=O)COC(=O)C1CC1	nt	nt	-4%	nt	nt	-24%
O=C(NC1CC1)c1c[nH]c2ccc(S(=O)(=O)Nc3cccc(C(F)(F)F)c3)cc2c1=O	-5	8%	-19%	-17	-11%	?
CN(Cc1c(O)ccc2c1oc(=O)c1ccccc12)C1CCCCC1	-1	?	?	25	-3%	5.2µM*
Cc1ccc(CC(=O)NNC(=O)c2cccs2)cc1C	nt	21%[46.1 µM]	30%	nt	9%	37%
O=[N+]([O-])c1nn(-c2ccc3c(c2)OCCO3)n(O)c1=Nc1ccc(Cl)cc1	34*	?	?	117*	?	15%
Cc1cc(C)cc(C(=O)NC(CC(N)=O)c2ccc(N3CCN(C)CC3)c([N+](=O)[O-])c2)c1 (stereo not drawn)	2	nt	55%	-6	nt	9%
C[C@@H](NC(=O)c1nc[nH]c1C(=O)NCC(=O)OC(C)(C)C)c1ccccc1	4	nt	0%	-3	nt	15%
CC(Oc1ccc(F)cc1)C(=O)Nc1sc2c(c1C(=O)NCc1cccnc1)CCCC2 (stereo not drawn)	1	1%	6.6µM*	-14	-2%	8.3µM*
SMILES	CHX counter	Marburg entry inh	Pf growth 96h	Shiga inhibitor	Lassa entry inh	Pf growth 48h
Cc1cccc(NC(=O)C(Cc2ccccc2)c2nn[nH]n2)c1C (stereo not drawn)	6	nt	8.3µM*	nt	nt	?
O=C1CSC(=Nc2cccc(Cl)c2Cl)N1Cc1cccnc1	1	?	?	-18	-23%	?
COc1ccc(CC(=O)Nc2ccc(-c3cn4ccccc4n3)cc2)cc1OC	8	0%	-12%	-3	10%	nt
Cc1ccc2c(c1)c1c(n2CC(O)CNC2CCCCC2)CCCC1 (stereo not drawn)	-12	nt	26%	-24	nt	2.9µM*
CC1=Nc2cc(C(=O)NC3CCCC3)ccc2Sc2ccc(Br)cc21	nt	?	nt	nt	-21%[46.1 µM]	nt
Cc1ccc(OCC(=O)Nc2ccc3c(c2)nc(CCN2CCCCC2)n3C)cc1	-1	nt	?	-4	nt	?
CCC1=Nc2cc(C(=O)NCCN3CCCC3)ccc2Sc2ccccc21	-3	nt	2.3µM*	-3	nt	?
COc1cc(/C=C/C(=O)N2CCN(C)CC2)cc(S(=O)(=O)N2CCc3ccccc32)c1OC	-1	nt	?	-8	nt	44%
Cc1cccc2c1OCC/C2=N\NC(=O)COc1ccccc1Cl	21*	3%	87%	63*	4%	310%
CCC1C(=O)N=C(SCC(=O)NC2CCCCC2)NC1=O (stereo not drawn)	7	nt	7%	9	nt	-6%
NS(=O)(=O)c1ccc(CNS(=O)(=O)c2ccc(Cl)nc2)cc1	-1	-2%[46.1 µM]	43%	15	19%[46.1 µM]	-6%[5.75 µM]
O=C(O)c1ccccc1/C=N/NC(=S)NC1CCCCC1	-2	nt	-8%	-2	nt	10%
Cc1cc2occ(CC(=O)NNC(=O)c3ccccc3)c2cc1C	9.9*	nt	?	18	nt	44%
CCOC(=O)N1CCN(C(=O)Cn2nc(C)c3sc4ccccc4c3c2=O)CC1	8	2%	10µM*	-13	-16%	?
C/C(CC(=O)Nc1ccc(N(C)C)cc1)=N\NC(=O)Cc1csc(N)n1	19*	4%	45%	48*	4%	?
COc1cc(C(=O)/C=C/c2cccnc2)c([N+](=O)[O-])cc1OC	nt	nt	?	nt	nt	2.9µM*
O=C(COc1ccccc1Br)NC(=O)NC1CCCC1	nt	?	43%	nt	5%	94%
CC1CCN(S(=O)(=O)c2nnc(NC(=O)c3ccc(C(C)C)cc3)s2)CC1	nt	nt	nt	nt	9%[46.1 µM]	nt
CCOC(=O)c1c(-c2ccc(-c3ccccc3)cc2)csc1NC(=O)CNCCN(C)C	6	?	?	5	?	nt
CC(=O)Nc1cc(C(=O)OCC(=O)c2ccccc2)ccc1C	35*	10%	202%	+	?	153%
CCN(C(=O)COC(=O)c1cccnc1Nc1ccccc1F)C1CCS(=O)(=O)C1 (stereo not drawn)	62*	?	159%	54*	20%	153%
CCOC(=O)C1(Cc2cccc(Cl)c2)CCCN(C(=O)CN2C(=O)CSC2=O)C1 (stereo not drawn)	36*	nt	25%	46*	nt	6%
C/C(=N\NC(=O)c1cccc(Br)c1)c1ccccn1	27*	4.5µM*	-6%	87*	?	0.74µM*
Clc1ccccc1Cn1cccc1C1=NC(Cc2ccccc2)CO1 (stereo not drawn)	nt	-20%[46.1 µM]	nt	nt	14%[46.1 µM]	nt
CCOc1cc(C2NC(=O)NC(C)=C2C(=O)OCc2ccccc2)ccc1O (stereo not drawn)	-4	?	-10%	11	?	2.3µM*
O=C(COC(=O)c1ccc(Cl)cc1)NC(=O)NC1CCCC1	nt	23%[46.1 µM]	24%	nt	1%	-20%

High-throughput results (PubChem)
